Screening data deposited in PubChem by several laboratories.
Mdm2-MdmX inh: inhibitors of human Mdm2-MdmX association, primary screen, cell-based, luminescence, split luciferase, SaOS-2, uHTS; Protein Mdm4 (Homo sapiens) + E3 ubiquitin-protein ligase Mdm2 (Homo sapiens), …; SaOS-2 split-luciferase Mdm2/MdmX complementation; inhibition, % at 8 µM; actives 3% (n = 330,000);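 active = inhibition of at least 50% at 8 µM in the primary screen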
Target sequence (O15151 whole entry, looked up): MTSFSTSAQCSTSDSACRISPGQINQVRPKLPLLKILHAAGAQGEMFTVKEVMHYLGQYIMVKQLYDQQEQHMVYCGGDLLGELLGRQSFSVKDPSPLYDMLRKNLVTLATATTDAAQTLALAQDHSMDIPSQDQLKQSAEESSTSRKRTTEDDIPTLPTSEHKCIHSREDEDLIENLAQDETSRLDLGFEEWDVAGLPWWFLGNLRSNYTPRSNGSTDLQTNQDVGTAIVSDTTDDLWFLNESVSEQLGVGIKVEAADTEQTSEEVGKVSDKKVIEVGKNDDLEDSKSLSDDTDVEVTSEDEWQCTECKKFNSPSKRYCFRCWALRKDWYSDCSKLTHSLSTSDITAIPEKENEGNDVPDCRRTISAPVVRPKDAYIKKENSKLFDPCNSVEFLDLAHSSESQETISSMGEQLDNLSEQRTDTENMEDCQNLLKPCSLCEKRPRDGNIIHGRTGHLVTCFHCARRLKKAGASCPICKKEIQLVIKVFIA
Target sequence (Q00987 whole entry, looked up): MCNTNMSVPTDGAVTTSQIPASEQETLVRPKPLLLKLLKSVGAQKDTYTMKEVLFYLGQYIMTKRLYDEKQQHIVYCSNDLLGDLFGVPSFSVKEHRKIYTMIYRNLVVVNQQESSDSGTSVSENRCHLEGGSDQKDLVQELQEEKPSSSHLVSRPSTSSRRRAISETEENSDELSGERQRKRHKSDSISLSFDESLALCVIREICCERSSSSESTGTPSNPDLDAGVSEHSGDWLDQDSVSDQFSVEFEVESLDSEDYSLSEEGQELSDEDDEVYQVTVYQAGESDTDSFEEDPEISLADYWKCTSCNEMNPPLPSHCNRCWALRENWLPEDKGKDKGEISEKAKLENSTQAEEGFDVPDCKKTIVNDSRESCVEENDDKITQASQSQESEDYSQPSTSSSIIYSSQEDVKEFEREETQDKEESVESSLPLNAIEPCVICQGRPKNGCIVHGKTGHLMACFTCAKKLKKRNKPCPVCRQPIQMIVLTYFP
Beta apoptosis: inhibitors of cytokine-induced beta cell apoptosis, primary screen, luminescence; INS-1E cytokine-induced death, ATP luminescence, 48 h; percent of positive-control rescue, neutral wells zero; protection from apoptosis, % (concentration not given with the values); actives 0.8% (n = 300,000);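 active = Every replicate reaches about 75%, or at least half do and their mean reaches it too, limit read from the data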;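 also: higher means more ATP so stronger rescue from cytokine killing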
Jurkat NFkB inh: inhibitors of induced NF-kB luciferase reporter, primary screen, TCR NF-kB activation inhibitor project, cell-based, luminescence, uHTS; Jurkat, PMA/ionomycin-induced NF-kB luciferase reporter; inhibition, % at 4 µM; actives 0.53% (n = 330,000); in the data active = inhibition above about 50%
Gli-Sufu block: Gli-Sufu pathway antagonists, primary screen, luciferase luminescence, Sufu-KO-LIGHT cells, uHTS | inhibition, % at 5 µM | Sufu-KO-LIGHT fibroblasts, Gli luciferase reporter luminescence | actives 0.74% (n = 340,000) | AID 588413, 2011;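 active = inhibition above about 55%, limit read from the data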
697 NFkB inh: inhibitors of PMA/ionomycin-induced NF-kB reporter, 697 cells, primary screen, B-cell NF-kB inhibitor project, cell-based, luminescence, uHTS; 697 B-cell NF-kB luciferase reporter, 16 h; inhibition, % at 4 µM; actives 0.33% (n = 330,000); in the data active = inhibition above about 35%
Mdm2-MdmX conf: Mdm2-MdmX complex disruptors, retested hits, confirmation, luminescence, single concentration; AID 489028, 2010; Mdm2-MdmX binding, luminescent assay; actives 55% (n = 10,000); shares compounds with Mdm2-MdmX inh; inhibition, % at 8 µM; in the data active = inhibition above about 40%
FLuc counter: full-length luciferase signal inhibition, confirmation, counter-screen for Mdm2/MdmX interaction inhibitor project, cell-based, single concentration, SaOS-2 | shares compounds with Mdm2-MdmX inh | SaOS-2 full-length luciferase counterscreen, luminescence | inhibition, % at 8 µM | actives 77% (n = 6,200) | AID 504607, 2011;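 active = mean inhibition at 8 µM reaching about 37%, which flags the compound as non-specific, limit read from the data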;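 also: p53-null SaOS-2 cells with luciferase driven by a doxycycline-inducible promoter; compound on cells about two nights before reading with doxycycline added after day one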
Each line names hits and unclear results; the compound was inactive in the other large screens (follow-up assays come after a bar, where shown). Hits are enriched below; roughly 4% of the tested compounds scored in any of these assays.

Cc1cc(C(=O)C[N+]2(C)CCOCC2)c(C)n1-c1ccc(Br)cc1	none (no result: Beta apoptosis)
O=c1c2ccccc2sn1-c1ccccc1	Mdm2-MdmX inh 76 | Mdm2-MdmX conf inactive
Cc1ccc(C(C(=O)NC2CCCCC2)N(Cc2ccco2)C(=O)Cn2cnc3ccccc32)cc1 (centres undefined)	none
Cc1ccc2c(c1)C(c1ccc([N+](=O)[O-])cc1)=NNC(c1ccc(Br)cc1)=N2	Mdm2-MdmX inh 71 | Mdm2-MdmX conf inactive
COc1ccc(CCN2C(=O)CC(N3CCN(C/C=C/c4ccccc4)CC3)C2=O)cc1OC (centres undefined)	none (no result: Beta apoptosis)
CCc1ccc(-c2nc(CN3CCC(C(=O)N4CCN(c5ccccc5)CC4)CC3)c(C)o2)cc1	Mdm2-MdmX inh 53 | Mdm2-MdmX conf 40 | FLuc counter 86
CCSc1nnc(NC(=O)C2CSC3(C)CCC(=O)N23)s1 (centres undefined)	none
CC(NC(=O)c1cccc(Cl)c1)C1CC2CCC1C2 (centres undefined)	none
CC(C)n1cc(/C=C2/NC(=O)N(c3cccc(Cl)c3)C2=O)c2ccccc21	Mdm2-MdmX inh 62 (no result: Beta apoptosis) | Mdm2-MdmX conf 65 | FLuc counter 43
CCOc1cc(CNc2ccccc2)cc(Br)c1OCC(=O)NC(C)(C)C	none
O=[N+]([O-])c1c(Nc2ccc(O)cc2)cc(Cl)c2nonc12	Mdm2-MdmX inh 100, Beta apoptosis 100 | Mdm2-MdmX conf 100 | FLuc counter inactive
O=C(c1ccccc1)C(c1ccccc1)c1ccccc1	none
CCN(CC(=O)Nc1c(F)cccc1F)C(=O)c1cc(-c2cccs2)nn1-c1ccccc1	Mdm2-MdmX inh 59.6 | Mdm2-MdmX conf inactive | FLuc counter 85.6
Cc1ccc(OCCn2cnc3c(N)ncnc32)cc1	Mdm2-MdmX inh 71.9 | Mdm2-MdmX conf inactive
FC(F)(F)c1cccc(NC(=S)N(CCCN2CCCC2)Cc2cccn2Cc2ccc(Cl)cc2)c1	Mdm2-MdmX inh 96 | Mdm2-MdmX conf 54 | FLuc counter inactive
COc1ccc(OC)c(-c2nc(C(=O)NC3CCN(Cc4ccccc4)CC3)cc3c2[nH]c2ccccc23)c1	Mdm2-MdmX inh 50 (no result: Beta apoptosis) | Mdm2-MdmX conf inactive
Cc1ccc(C(=O)Nc2ccccc2SCC2CSc3nc4ccccc4c(=O)n32)cc1 (centres undefined)	Mdm2-MdmX inh 70 | Mdm2-MdmX conf 47 | FLuc counter 55
Cc1nn(Cc2ccc(Cl)cc2Cl)c(C)c1NC(=O)c1ccc(COc2cc(Cl)ccc2Cl)o1	Mdm2-MdmX inh 58.4 | Mdm2-MdmX conf inactive
COc1cccc(N2CCN(S(=O)(=O)c3ccc4c(c3)oc(=O)n4C)CC2)c1	none
O=C(CN1c2ccccc2Sc2ccccc21)NNC(=S)Nc1ccc(Cl)cc1Cl	Mdm2-MdmX inh 66 | Mdm2-MdmX conf inactive
O=[N+]([O-])c1ccc(Cl)cc1Sc1cccc2cccnc12	none
CCOC(=O)C(C)CC(C)C(=O)N1CCOCCOCCN(C(=O)C(C)CC(C)C(=O)OCC)CCOCC1 (centres undefined)	none
O=C(Nc1ccccc1)C1CCCN1/C=C/C(=O)C(F)(F)F (centres undefined)	none
COC(=O)c1cc(S(=O)(=O)N2CCCCC2)c[nH]1	none
CCC(=Cc1ccccc1OC)c1ccncc1	none (no result: Mdm2-MdmX inh, Beta apoptosis, Jurkat NFkB inh, 697 NFkB inh)
Cn1c(=O)n(Cc2ccc(Br)cc2)c2ccccc21	none
COc1ccc(-c2cc(C)no2)cc1S(=O)(=O)N(C)c1ccc(C)cc1	Mdm2-MdmX inh 63.0 | Mdm2-MdmX conf 49.8 | FLuc counter 60.1
O=C(CCl)Nc1cc(-c2ccccc2)nn1-c1ccccc1	Mdm2-MdmX inh 83.8 | Mdm2-MdmX conf 62.0 | FLuc counter inactive
COC(C/C=C\[C@H](O)[C@H](C)OCc1ccccc1)OC	none
Nc1ncnc2c1C(c1ccccc1)c1c(ccc3ccccc13)O2 (centres undefined)	Mdm2-MdmX inh 88 | Mdm2-MdmX conf 53 | FLuc counter 63
CSCC[C@H](NC(=O)N1CCn2c1nc1ccccc12)C(=O)NCc1ccc(C)cc1	none
COc1ccccc1[C@@]1(C)ON(c2ccccc2C(F)(F)F)C1=O	Mdm2-MdmX inh 89 | Mdm2-MdmX conf 80 | FLuc counter inactive
Oc1[nH]c2ccccc2c1N=NC(=S)N1CCOCC1	Mdm2-MdmX inh 97, Beta apoptosis 83, Gli-Sufu block 63 | Mdm2-MdmX conf 88 | FLuc counter inactive
CCN1CCN(c2ccc(S(=O)(=O)N3CCCCC3)cc2NC(=O)c2ccc([N+](=O)[O-])o2)CC1	Mdm2-MdmX inh 53, Beta apoptosis 102 | Mdm2-MdmX conf inactive
C=CCOc1ccccc1C(=O)/C=C1/C(=O)Nc2ccccc21	Mdm2-MdmX inh 77.6 | Mdm2-MdmX conf inactive
COc1cc(C#N)ccc1OC(=O)c1cccc(S(=O)(=O)N2CCN(C)CC2)c1	none
CC(=O)c1sc(NC(=O)c2ccco2)nc1-c1ccccc1	none
O=C(NCC(=O)N1CCCCCCC1)c1cccc([N+](=O)[O-])c1	none
CN(C)CCNC(=O)/C(=C/c1ccc(-c2cccc([N+](=O)[O-])c2)o1)NC(=O)c1ccccc1	none
COc1ccccc1NC(=O)CCCC(=O)OCC(=O)c1ccc(F)cc1	none
Cc1cc(C)c2c(n1)nn1c(N3CCN(c4ccccc4C)CC3)cc(C)nc21	Mdm2-MdmX inh 64 | Mdm2-MdmX conf inactive
OC(CNCC1CCCO1)Cn1c2ccc(Cl)cc2c2cc(Cl)ccc21 (centres undefined)	Mdm2-MdmX inh 96.3 (no result: Beta apoptosis) | Mdm2-MdmX conf 43.7 | FLuc counter inactive
O=c1[nH]c(Cc2ccccn2)nc2scc(-c3ccccc3Cl)c12	none
COc1ccc(S(=O)(=O)N2CCCCC2)cc1C(=O)Nc1cc(C)on1	none
Cc1ccc(C2=CC(=O)C[C@H](c3ccc4c(c3)OCO4)C2)cc1	none
COc1ccc(-c2nn(-c3ccccc3)cc2/C=C/C(=O)N2CCN(c3ccccn3)CC2)cc1	Mdm2-MdmX inh 58.6 | Mdm2-MdmX conf inactive
C#CCOCCOCCOCCNc1nc(N2CCN(C(=O)CCCCCCCCCCNC(=O)[C@H]([C@@H](C)CC)n3cc(CCCCCN)nn3)CC2)nc(N2CCN(C(=O)CCCCCCCCCCNC(=O)[C@H](CO)n3cc(CCCCCN)nn3)CC2)n1	Mdm2-MdmX inh 89.7 | Mdm2-MdmX conf inactive
CC(C)C1Oc2ccccc2N(CC(=O)NC2CCCCC2)C1=O (centres undefined)	none
Cc1ccccc1C(=O)O/N=C/c1c(N2CCOCC2)n(C)c2ccccc12	Mdm2-MdmX inh 53.2 | Mdm2-MdmX conf inactive
